The sample as a whole holds a higher share of hits than the screen did.
HIV RNase H inh: HIV-1 RT RNase H inhibitors, primary screen, biochemical, fluorescence; inhibition, % at 10 µM; Gag-Pol polyprotein (Human immunodeficiency virus type 1 group M subtype B (isolate …; RT-RNase H RNA/DNA duplex cleavage; hit rate 1.9% among 65,000; in the data active means inhibition above about 50%
RmlC RmlD mix: RmlC and RmlD coupled enzyme inhibitors, primary screen, biochemical, 384-well, compound mixtures, retest; RmlC/RmlD coupled enzyme inhibition, 384-well mixture HTS; hit rate 0.39% among 110,000; inhibition, % at 5.5 µM; in the data active means inhibition above about 30%, passing the limit was not always enough
* marks the source's active call; other numbers are inactive results.

Screening CN1CCN(C2=C(Cl)C(=O)N(CCc3ccccc3)C2=O)CC1 returned HIV RNase H inh 1.4 and RmlC RmlD mix 36.1.
Screening CC(=O)N1CC=CC1(CC(C)C)C(=O)NCCN1CCOCC1 (stereo not given) returned RmlC RmlD mix 2.8.
Screening CCOc1cc(-c2cc(-c3ccc(C)cc3)nc(N)c2C#N)ccc1O returned RmlC RmlD mix 30.4*.
O=C(c1nc(-c2ccccc2)n(-c2ccccc2)n1)N1CCCCCC1 was read as HIV RNase H inh -5.4 and RmlC RmlD mix -22.9.
Screening N#Cc1c(N)nc2c(c1-c1ccncc1)CCCCC2 returned HIV RNase H inh -23.9 and RmlC RmlD mix -14.5.
For COc1ccc(Cn2nnnc2C(c2ccccc2OC)N2CCC(C(N)=O)CC2)cc1 (stereo not given) the results were HIV RNase H inh -0.2 and RmlC RmlD mix -2.2.
Screening COCCCn1c(N)c(C(=O)OCCOC)c2nc3ccccc3nc21 returned HIV RNase H inh -8.1 and RmlC RmlD mix 14.8.
`Nc1ccc2nc(-c3ccc(Cl)cc3)[nH]c2c1` gave HIV RNase H inh 3.1 and RmlC RmlD mix 8.8.
Cc1ccc(NCN2C(=O)C3CC=C(Cl)CC3C2=O)cc1 (stereo not given) was read as RmlC RmlD mix 2.6.
S=c1[nH]nc(-c2ccco2)n1-c1cccc2ccccc12 was read as HIV RNase H inh 53.8* and RmlC RmlD mix 12.2.
Screening Cn1nnnc1SCC1=C(C(=O)O)N2C(=O)[C@@H](NC(=O)[C@H](O)c3ccccc3)[C@H]2SC1 returned HIV RNase H inh 60.9* and RmlC RmlD mix -19.3.
`O=C(NCc1nc2ccccc2[nH]1)C1=C[C@H](c2ccc3c(c2)OCO3)C[C@H](OCc2ccc(CO)cc2)O1` gave RmlC RmlD mix -0.8.
For O=C(N/N=C/c1ccc2cccc(OCc3ccccc3)c2n1)c1ccc(Br)cc1 the results were RmlC RmlD mix -317.0.
`COc1ccc(S(=O)(=O)CC(O)CN2CCCC2=O)cc1` (stereo not given) gave RmlC RmlD mix -15.1.
`COc1cccc(C2CC(=O)N3CN(c4cccc(Cl)c4C)CSC3=C2C#N)c1OC` (stereo not given) gave HIV RNase H inh 25.3 and RmlC RmlD mix -6.9.
On1c(-c2ccccc2)nc2ccc(Cl)cc21 was read as RmlC RmlD mix -1.8.
For CC1=C(C(=O)OCc2ccccc2)C(c2ccccc2OS(=O)(=O)c2ccc(C)cc2)NC(=O)N1CCCC(=O)O (stereo not given) the results were RmlC RmlD mix 10.8.
For CCOC(=O)Cc1csc(NC(=O)CCCCCN2C(=O)c3cccc4cccc(c34)C2=O)n1 the results were RmlC RmlD mix 2.1.
CC(C)n1c2ccccc2c2nnc(SCC(=O)OCN3C(=O)c4ccccc4C3=O)nc21 was read as HIV RNase H inh 7.3 and RmlC RmlD mix 117.4*.
COc1ccc(C2C=C(c3cccs3)Nc3nc(CCCO)nn32)cc1 (stereo not given) was read as HIV RNase H inh -0.2 and RmlC RmlD mix 44.0*.
For Cc1cc(Cl)ccc1OCC(=O)NCCOc1nc(N2CCOCC2)nc(N2CCOCC2)n1 the results were RmlC RmlD mix -9.7.
`CC(C)c1nc(SCC(=O)NCc2ccc3c(c2)OCO3)c2c(=O)n(C)c(=O)n(C)c2n1` gave HIV RNase H inh 8.7.
For COc1ccc(-c2c(=O)n(OCc3ccccn3)c3ccccc3[n+]2[O-])cc1OC the results were HIV RNase H inh 55.8* and RmlC RmlD mix 6.7.
COc1ccc(N2CCN(C(c3ccccc3OC)c3nnnn3Cc3ccco3)CC2)cc1 (stereo not given) was read as HIV RNase H inh 51.1* and RmlC RmlD mix 8.1.
For C=CCn1c(Cc2cccs2)nnc1SCC(=O)Nc1ccc(OC)cc1 the results were HIV RNase H inh -28.9 and RmlC RmlD mix 7.9.
`CN(C(=O)NC(=O)C1=C(N2CCOCC2)/C(=C/c2ccccc2)CC1)S(C)(=O)=O` gave HIV RNase H inh -11.8 and RmlC RmlD mix 135.2*.
For C=C1CCN([C@@H](CC(C)C)C(=O)NCc2ccco2)S(=O)(=O)c2ccccc21 the results were RmlC RmlD mix -7.2.
Screening COc1ccc(-n2nnnc2S(=O)(=O)Cc2ccc(C(=O)O)cc2)cc1 returned HIV RNase H inh 62.6* and RmlC RmlD mix -25.0.
`O=C(c1ccc2nc(-c3ccco3)c(-c3ccco3)nc2c1)N1CCN(c2ccccc2)CC1` gave HIV RNase H inh 76.4* and RmlC RmlD mix -3.9.
`N#Cc1cc2c(=O)n3ccccc3nc2n(CCN2CCOCC2)c1=O` gave HIV RNase H inh -14.0.
O=C(NCc1ccccn1)c1cn(CCc2ccccc2)nn1 was read as HIV RNase H inh 68.5* and RmlC RmlD mix 9.5.
For COc1ccccc1-c1c(C)oc2cc(OC(=O)c3ccco3)ccc2c1=O the results were HIV RNase H inh -4.0 and RmlC RmlD mix 32.0*.
CCOC(=O)c1cnc(SC)nc1Oc1cccc(NC(=O)c2cccc(Cl)c2Cl)c1 was read as RmlC RmlD mix -9.5.
Screening COc1ccc(OC)c2[nH]c(C(=O)O)cc12 returned RmlC RmlD mix -15.0.
For COC(=O)c1sc2ccccc2c1C(=O)OC the results were HIV RNase H inh -26.6 and RmlC RmlD mix 5.9.
Screening CC1CN(S(=O)(=O)c2cccc(C(=O)OCc3cc(=O)oc4cc(O)ccc34)c2)CC(C)O1 (stereo not given) returned HIV RNase H inh -10.6 and RmlC RmlD mix 82.4*.
N#Cc1cc2c(nc1SCC(=O)Nc1sc3c(c1C#N)CCC3)CCCC2 was read as RmlC RmlD mix 3.9.
`CCCC(=O)Nc1sc(C)c(-c2ccc(C(C)CC)cc2)c1C#N` (stereo not given) gave RmlC RmlD mix -27.0.
`CCOC(=O)CC(=O)CSc1nc2c(c(C)c1C#N)CCC2` gave HIV RNase H inh -22.2.
Screening CCN1CCN(C(=O)c2cc3c(=O)n4ccccc4nc3n2Cc2ccccc2)CC1 returned HIV RNase H inh 1.4.
For Cc1cccc(OCC(=O)Nc2nonc2NC(=O)COc2cccc(C)c2)c1 the results were RmlC RmlD mix -15.5.
COc1ccc2ccc(=O)oc2c1 was read as RmlC RmlD mix -6.7.
`CCc1cc(=O)oc2c(CN3CCCC3)c(O)c(Cl)cc12` gave HIV RNase H inh -5.3 and RmlC RmlD mix 90.4*.
For O=C(NCc1cccnc1)c1ccc(CS(=O)(=O)c2ccc(Cl)cc2)o1 the results were HIV RNase H inh 32.5 and RmlC RmlD mix inconclusive.
`CCOc1cc(-c2c(C#N)c(N)nc3c2CCCC3C)ccc1O` (stereo not given) gave HIV RNase H inh -12.9 and RmlC RmlD mix -0.1.
COc1ccc(-c2nnc(SCc3nnc(-c4ccc(Cl)cc4)o3)n2-c2ccccc2)cc1 was read as HIV RNase H inh -1.4 and RmlC RmlD mix 8.0.
CCCC(=O)Nc1cc(-c2cn3cccnc3n2)ccc1OC was read as HIV RNase H inh -6.8 and RmlC RmlD mix 21.4.

Bioassay records (PubChem BioAssay)
